Consider 49 compounds from ChEMBL document CHEMBL4808148, “HDAC6 screening dataset using tau-based substrate in an enzymatic assay yields selective inhibitors and activators” (2021).

The campaign covered roughly 5,600 compounds. About 390 (7%) showed an effect of 50% or more. Shown is part of a subset that was picked to be rich in strong results.

The target in assay [1] is T1, Protein deacetylase HDAC6 (Homo sapiens) (UniProt Q9UBN7).
T1 sequence (whole entry): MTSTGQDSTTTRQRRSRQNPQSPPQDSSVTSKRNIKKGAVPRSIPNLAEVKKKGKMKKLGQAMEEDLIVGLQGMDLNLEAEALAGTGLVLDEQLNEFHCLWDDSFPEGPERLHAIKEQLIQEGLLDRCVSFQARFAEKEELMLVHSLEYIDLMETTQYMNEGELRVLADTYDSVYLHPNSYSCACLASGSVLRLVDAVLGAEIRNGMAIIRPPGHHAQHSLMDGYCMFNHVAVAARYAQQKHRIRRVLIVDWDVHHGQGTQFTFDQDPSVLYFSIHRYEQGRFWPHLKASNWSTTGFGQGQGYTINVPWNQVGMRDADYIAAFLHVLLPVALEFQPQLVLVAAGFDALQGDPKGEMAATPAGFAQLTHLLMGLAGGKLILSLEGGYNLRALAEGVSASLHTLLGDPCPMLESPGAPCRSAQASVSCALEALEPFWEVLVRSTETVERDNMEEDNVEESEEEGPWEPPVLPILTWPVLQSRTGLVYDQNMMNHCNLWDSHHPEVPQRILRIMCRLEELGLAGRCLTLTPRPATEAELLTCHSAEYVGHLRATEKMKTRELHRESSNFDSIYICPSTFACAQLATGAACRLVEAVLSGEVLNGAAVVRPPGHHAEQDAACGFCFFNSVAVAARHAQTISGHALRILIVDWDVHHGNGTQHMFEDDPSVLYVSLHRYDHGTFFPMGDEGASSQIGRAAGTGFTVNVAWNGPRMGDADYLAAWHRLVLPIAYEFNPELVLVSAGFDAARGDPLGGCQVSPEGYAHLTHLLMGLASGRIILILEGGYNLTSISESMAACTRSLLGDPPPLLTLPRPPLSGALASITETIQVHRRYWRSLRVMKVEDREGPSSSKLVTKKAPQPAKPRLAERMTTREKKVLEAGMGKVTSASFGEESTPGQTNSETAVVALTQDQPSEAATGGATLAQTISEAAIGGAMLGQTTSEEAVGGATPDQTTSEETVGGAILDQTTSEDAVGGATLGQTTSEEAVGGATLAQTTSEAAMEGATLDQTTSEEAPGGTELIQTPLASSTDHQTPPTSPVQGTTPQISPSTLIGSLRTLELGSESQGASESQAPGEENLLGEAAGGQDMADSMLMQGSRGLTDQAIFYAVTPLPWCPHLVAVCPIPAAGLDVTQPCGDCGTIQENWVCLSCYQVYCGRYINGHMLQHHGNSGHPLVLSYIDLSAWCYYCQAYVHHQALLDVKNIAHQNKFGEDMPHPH
The note with it: at 10 µM.

The target of assay [2] is Protein deacetylase HDAC6 (Homo sapiens) (UniProt Q9UBN7). The note with it: at 10 µM. This is another data set of the same source.

Take `O=C1c2ccccc2-c2c(NCCc3ccccc3)c(=O)[nH]c3cccc1c23`: the inhibition in assay [1] was 14.4%.
For the compound `CCS(=O)(=O)N(Cc1cccnc1)c1cccc(-c2ccc(C#N)cc2)c1`, the inhibition in assay [1] is 17%.
On to `CC(C)[C@@H](C)/C=C/[C@@H](C)[C@H]1CC[C@H]2C3=CC=C4C[C@@H](O)CC[C@]4(C)[C@H]3CC[C@]12C`, for which the inhibition in assay [1] is 26.6%.
As for `CN1CCC(c2c[nH]c3ccc(O)cc23)CC1`, the inhibition in assay [1] amounted to 5.85%.
Consider `COc1ccc(C(=O)CCC(=O)O)c2ccccc12`, for which the inhibition in assay [1] came out at 0.61%.
In the case of `CC[C@H](C)[C@H]1O[C@]2(C=C[C@@H]1C)C[C@@H]1C[C@@H](C/C=C(\C)[C@@H](O[C@H]3C[C@H](OC)[C@@H](O[C@H]4C[C@H](OC)[C@@H](O)[C@H](C)O4)[C@H](C)O3)[C@@H](C)/C=C/C=C3\CO[C@@H]4[C@H](O)C(C)=C[C@@H](C(=O)O1)[C@]34O)O2`, the inhibition in assay [1] stood at -4.72%.
On to `Oc1ccc2ccccc2c1`, for which the inhibition in assay [1] was 57.1%.
Take `Fc1ccc(C(c2ccccc2)(c2ccccc2F)n2ccnc2)cc1` (centres undefined): the inhibition in assay [1] amounted to -9.89%.
`N#CC[C@@H](C1CCCC1)n1cc(-c2ncnc3[nH]ccc23)cn1`: the inhibition in assay [1] was determined as -2.44%.
The same measure, in the same setting: the result for `COc1ncc(-c2ccc3c(Nc4cc(Oc5cc(F)cc(F)c5)cc(C(=O)O)c4)c(S(=O)(=O)NC4CC4)cnc3c2)c(OC)n1` reads 12.8%; that for `CCc1oc2ccccc2c1C(=O)c1ccc(OCC(=O)O)cc1`, -6.7%; that for `Cc1nc(Cn2cnc3c2c(=O)n(C)c(=O)n3C)no1`, 24.3%.
On the same count and under the same terms, the result for `COC1(C[S+]([O-])c2ccccc2)CCN(CCc2c[nH]c3ccc(F)cc23)CC1` (centres undefined) reads 4.5%; that for `O=C(/C=C/c1cccc(F)c1)NC1CC1`, 52.8%.
The same measure, in the same setting: the result for `O=C(N[C@H]1CN2CCC1CC2)c1c[nH]c2ccsc2c1=O` reads 10.3%; that for `COc1cc2c(cc1OC)CN(C(=O)/C=C/c1c(-c3ccccc3)n(C)c3ncccc13)CC2`, 33.3%; that for `O=C(O)CCCNC(=O)c1cccnc1`, 28.7%.
`COC(=O)N1CC[C@@H]2[C@H]1CCC[C@@]2(O)C#Cc1cccc(C)c1`: the inhibition in assay [1] is 29.3%.
For `COc1cc(OC)cc(-c2ccc3c(-c4ccc(F)cc4)n[nH]c3n2)c1`, in assay [1], the inhibition stood at 81.7%.
In the case of `C[C@H](CCC(=O)O)[C@H]1CC[C@H]2[C@@H]3[C@H](O)C[C@@H]4C[C@H](O)CC[C@]4(C)[C@H]3CC[C@]12C`, the inhibition in assay [1] came to 3.14%.
As to `CC(=O)N[C@H](C=O)[C@@H](O)[C@H](O)[C@H](O)CO`, the inhibition in assay [1] amounted to 19.4%.
On to ESCIN, CHEMBL4594473, for which, in assay [2], the inhibition was 3.89%.
For the compound `Nc1ccc(C(=O)OCC(O)CO)cc1` (centres undefined), the inhibition in assay [1] is 14.1%.
As for `CC(C)C(=O)SCCCCC[C@H](NC(=O)OC(C)(C)C)C(=O)NC12CC3CC(CC(C3)C1)C2`, the inhibition in assay [1] came out at 52%.
For `Nc1nonc1/C(=N/O)Nc1ccc(F)c(Cl)c1`, the inhibition in assay [1] turned out to be 6.27%.
`CC(C)c1cc(C(C)C)c(-c2csc(N(CCN(C)C)Cc3cccnc3)n2)c(C(C)C)c1`: the inhibition in assay [1] amounted to 1.94%.
`CCC(C)c1ccc(NC(=O)Cn2cnc3c2c(=O)n(C)c(=O)n3C)cc1` (centres undefined): the inhibition in assay [1] came to 18.1%.
Consider `CCCOc1ccc2c(c1)CC[C@@H]1[C@@H]2CC[C@]2(C)[C@@H](OC)CC[C@@H]12`, for which the inhibition in assay [1] is -9.5%.
With `Nc1nc(NC2CC2)c2ncn([C@H]3C=C[C@@H](CO)C3)c2n1`, the inhibition in assay [1] is -5.79%.
On to `COc1cc([C@@H]2c3cc4c(cc3[C@@H](O[C@@H]3O[C@@H]5CO[C@@H](C)O[C@H]5[C@H](O)[C@H]3O)[C@H]3COC(=O)[C@H]23)OCO4)cc(OC)c1OP(=O)(O)O`, for which, in assay [1], the inhibition turned out to be 5.48%.
GADOTERIDOL, CHEMBL1200593: in assay [2], the inhibition is -7.04%.
With VANADATE ION, CHEMBL1163564, the inhibition in assay [2] amounted to 8.48%.
Consider PHENYLMERCURIC ACETATE, CHEMBL1333953, for which the inhibition in assay [2] stood at 113%.
As to `NC(=O)NCCN1CCN(c2cccc(C(F)(F)F)c2)CC1`, the inhibition in assay [1] is 22%.
With `O=C(O[C@H]1[C@H](OC(=O)c2cccnc2)[C@@H](OC(=O)c2cccnc2)[C@H](OC(=O)c2cccnc2)[C@@H](OC(=O)c2cccnc2)[C@H]1OC(=O)c1cccnc1)c1cccnc1`, the inhibition in assay [1] is -5.99%.
The same measure, in the same setting: the same measure for `CC(C)C[C@H](NC(=O)[C@H](CCCCN)NC(=O)[C@H](CCCNC(=N)N)NC(=O)[C@H](C)NC(=O)[C@H](CO)NC(=O)[C@H](CCCCN)NC(=O)[C@H](CCCNC(=N)N)NC(=O)[C@H](C)NC(=O)CNC(=O)[C@@H](NC(=O)[C@H](Cc1ccccc1)NC(=O)CNC(=O)CNC(=O)[C@@H](N)Cc1ccccc1)[C@@H](C)O)C(=O)N[C@@H](C)C(=O)N[C@@H](CC(N)=O)C(=O)N[C@@H](CCC(N)=O)C(=O)O`: 3.21%.
The same measure, in the same setting: the result for `CN1CCN(c2ccc3[nH]c(-c4ccc5[nH]c(-c6ccc(O)cc6)nc5c4)nc3c2)CC1` reads 64%.
For the compound `COC(=O)[C@H](Cc1ccc([N+](=O)[O-])cc1)NC(=O)c1cccc2ccccc12`, the inhibition in assay [1] stood at 10.5%.
Turning to `N[C@@H]1CCN(c2cccnc2)C1`, the inhibition in assay [1] was 18.5%.
In the case of `CCCC(CCC)C(=O)NCc1ccc2c(cnn2-c2ccccc2OC)c1`, in assay [1], the inhibition came to -9.99%.
With `CS(=O)(=O)c1ccc(Cn2c3c(c4cc(F)cc(F)c42)CCCC3CC(=O)O)cc1` (centres undefined), the inhibition in assay [1] was found to be -7.09%.
On to `O=C(O)CCCCCCCCCCCCCCc1ccc(I)cc1`, for which, in assay [1], the inhibition stood at 21.6%.
On to `Cc1cc(SCc2sc(-c3ccc(C(F)(F)F)c(F)c3)nc2C)ccc1OCC(=O)O`, for which the inhibition in assay [1] was 66.5%.
Still for that read-out and setting: the same measure for `O=C1NC(O)CCN1[C@@H]1O[C@H](CO)[C@@H](O)[C@H]1O` (some centres undefined): 15.9%.
On to `Cc1ccc(Cl)c(OCC(O)CNC(C)(C)C)c1` (centres undefined), for which the inhibition in assay [1] was 14.8%.
Still for that read-out and setting: the result for `COc1ccc2nc3c(c(N)c2c1)CCCC3` reads 14.7%; that for `N=C(N)NCCC[C@H](N)C(=O)O`, 3.94%; that for `O=C(CO)[C@@H](O)[C@@H](O)[C@H](O)CO`, 3.04%.
On to `O=C1NC(=S)NC(=O)C1C(=O)Nc1ccccc1`, for which the inhibition in assay [1] is 96.3%.
